We go through 38 compounds from PubChem BioAssay (Tox21).

Results filed as inconclusive are left out. A call without a number means that no potency is given here. Values without a mark were called inactive. The source made the active and inactive calls. Unless noted, calls come from the whole dose curve; as a rule, active = well fitted curve in the direction sought with a large enough effect in the repeat runs; inconclusive = weak or mixed curves; inactive = no such curve, though single readings can be large; an effect the other way counts as inactive or inconclusive.

The target in the first assay is Androgen receptor (Homo sapiens) (UniProt P10275). Briefly: qHTS assay to identify small molecule antagonists of the androgen receptor (AR) signaling pathway using the MDA cell line in the presence of 0.5 nM R1881 (AID 1259243). Note: nearly all actives have a fitted effect of over 50% in size. Note: potency is the fitted concentration of half-maximal effect. The following applies: MDA-kb2 MMTV-luciferase, R1881 0.5 nM, 16 h; series mostly up to 42.5 µM. In short, it runs like this: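 Luciferase luminescence is the read-out: compounds are tested for suppressing 0.5 nM R1881-driven MMTV reporter activity in MDA-kb2 cells after 16 hr at 37C.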
Androgen receptor (Homo sapiens), sequence (P10275 whole entry, looked up): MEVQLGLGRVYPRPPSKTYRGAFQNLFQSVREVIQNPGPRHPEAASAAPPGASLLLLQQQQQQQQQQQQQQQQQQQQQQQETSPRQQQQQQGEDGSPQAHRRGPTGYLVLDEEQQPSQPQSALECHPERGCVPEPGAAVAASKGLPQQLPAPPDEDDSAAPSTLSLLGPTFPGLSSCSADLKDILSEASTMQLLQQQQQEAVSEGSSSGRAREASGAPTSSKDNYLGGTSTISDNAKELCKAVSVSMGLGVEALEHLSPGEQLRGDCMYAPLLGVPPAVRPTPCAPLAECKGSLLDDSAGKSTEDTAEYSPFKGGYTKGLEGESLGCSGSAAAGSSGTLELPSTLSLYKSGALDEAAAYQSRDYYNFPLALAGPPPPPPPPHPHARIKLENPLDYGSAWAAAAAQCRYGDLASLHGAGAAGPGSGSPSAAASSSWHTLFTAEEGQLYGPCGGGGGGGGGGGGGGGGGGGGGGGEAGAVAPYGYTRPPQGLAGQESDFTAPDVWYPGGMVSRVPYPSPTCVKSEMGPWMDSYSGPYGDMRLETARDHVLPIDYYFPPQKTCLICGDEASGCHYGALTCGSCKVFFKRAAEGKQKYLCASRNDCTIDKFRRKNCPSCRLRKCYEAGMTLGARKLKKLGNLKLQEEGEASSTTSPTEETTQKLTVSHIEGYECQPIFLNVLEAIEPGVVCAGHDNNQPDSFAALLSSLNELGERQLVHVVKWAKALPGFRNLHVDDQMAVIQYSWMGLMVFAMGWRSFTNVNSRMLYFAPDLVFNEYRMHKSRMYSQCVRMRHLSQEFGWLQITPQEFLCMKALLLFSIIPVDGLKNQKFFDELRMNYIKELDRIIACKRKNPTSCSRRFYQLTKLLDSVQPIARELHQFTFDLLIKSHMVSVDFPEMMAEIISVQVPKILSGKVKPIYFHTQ
As for `CC(C)(C)CC(C)(C)c1ccc(OCCO)cc1`, the Potency was 6.82 µM (active).
In the case of `Cc1ccc(Nc2nccc(N(C)c3ccc4c(C)n(C)nc4c3)n2)cc1S(N)(=O)=O`, the Potency was 11.9 µM (active).
`C=CCOC(=O)/C=C\C(=O)OCC=C`: the Potency entry was “inactive”.
`CC1(C)C2=CCCC(C)(C)[C@]23CC[C@H]1C3`: the Potency result is “inactive”.
Still for that read-out and setting: next, `CCOC(=O)N1CCC(n2c(=O)[nH]c3cc(Cl)ccc32)CC1`: 21.1 µM (active).
As to `C=CC(=C)CCCC(C)(C)OC(C)=O`, the Potency result was “inactive”.
As for `OC(CCCN1CCCCC1)(c1ccccc1)c1ccccc1`, the Potency entry is “inactive”.
As for `CO[C@H]1C=CO[C@@]2(C)Oc3c(C)c(O)c4c(O)c(c5c(c4c3C2=O)=NC2(CCN(CC(C)C)CC2)N=5)NC(=O)/C(C)=C\C=C/[C@H](C)[C@H](O)[C@@H](C)[C@@H](O)[C@@H](C)[C@H](OC(C)=O)[C@@H]1C`, the Potency was 67.1 µM (active).
With `O=C(N/N=C/c1ccc([N+](=O)[O-])o1)c1ccc(O)cc1`, the Potency was 3.76 µM (active).
`Cc1cc2nc3ccc(=[N+](C)C)cc-3sc2cc1N`: the Potency was 1.5 µM (active).
Still for that read-out and setting: next, `CCc1cccc(N(C)C(N)=Nc2cccc3ccccc23)c1`: “inactive”.

The next assay deals with Estrogen receptor (Homo sapiens) (UniProt P03372). Briefly: qHTS assay to identify small molecule antagonists of the estrogen receptor alpha (ER-alpha) signaling pathway using the BG1 cell line in the presence of 0.1 nM 17-beta-estradiol (AID 1259244). Note: nearly all actives have a fitted effect of over 50% in size. Note: potency is the fitted concentration of half-maximal effect. As to conditions: VM7Luc4E2 (BG1) ERE-luciferase, antagonist mode, 0.1 nM E2, 22 h; series mostly up to 92.4 µM. In short, it runs like this: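 Cells: VM7Luc4E2, endogenous ER-alpha, 4x ERE-luc stable. Pre-culture 5 d, phenol red-free, charcoal-stripped FBS. Plated 24 h, compound + E2 0.1 nM final, 22 h 37C/5% CO2. Readout ONE-Glo luminescence.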
Estrogen receptor (Homo sapiens), sequence (P03372 whole entry, looked up): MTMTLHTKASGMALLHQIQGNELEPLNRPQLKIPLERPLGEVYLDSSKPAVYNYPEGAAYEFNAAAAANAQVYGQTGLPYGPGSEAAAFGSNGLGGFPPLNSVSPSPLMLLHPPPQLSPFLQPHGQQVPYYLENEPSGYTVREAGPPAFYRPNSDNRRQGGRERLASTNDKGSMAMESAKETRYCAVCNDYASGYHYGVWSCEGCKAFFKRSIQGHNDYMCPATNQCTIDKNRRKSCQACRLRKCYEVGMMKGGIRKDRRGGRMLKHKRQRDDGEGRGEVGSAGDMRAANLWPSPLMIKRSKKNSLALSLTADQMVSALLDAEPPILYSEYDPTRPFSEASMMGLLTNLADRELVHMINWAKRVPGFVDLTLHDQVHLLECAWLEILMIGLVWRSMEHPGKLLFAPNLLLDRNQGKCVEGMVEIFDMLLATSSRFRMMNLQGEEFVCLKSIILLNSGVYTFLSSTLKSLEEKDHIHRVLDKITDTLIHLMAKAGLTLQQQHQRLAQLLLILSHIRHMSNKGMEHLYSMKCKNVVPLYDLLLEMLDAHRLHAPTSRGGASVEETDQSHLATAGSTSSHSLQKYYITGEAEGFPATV
A general note: qHTS replaces the single test concentration by a dilution series.
As to `CC(C)(C)CC(C)(C)c1ccc(OCCO)cc1`, the Potency is 10.8 µM (active).
As to `C=CCOC(=O)/C=C\C(=O)OCC=C`, the Potency entry is “inactive”.
On the same count and under the same terms, next, `CCOC(=O)N1CCC(n2c(=O)[nH]c3cc(Cl)ccc32)CC1`: 23.7 µM (active); `OC(CCCN1CCCCC1)(c1ccccc1)c1ccccc1`: “inactive”; `CO[C@H]1C=CO[C@@]2(C)Oc3c(C)c(O)c4c(O)c(c5c(c4c3C2=O)=NC2(CCN(CC(C)C)CC2)N=5)NC(=O)/C(C)=C\C=C/[C@H](C)[C@H](O)[C@@H](C)[C@@H](O)[C@@H](C)[C@H](OC(C)=O)[C@@H]1C`: 59.8 µM (active).
Still for that read-out and setting: next, `O=C(N/N=C/c1ccc([N+](=O)[O-])o1)c1ccc(O)cc1`: 26.6 µM (active); `Cc1cc2nc3ccc(=[N+](C)C)cc-3sc2cc1N`: 26.6 µM (active).
On to `CNCCCC1c2ccccc2C=Cc2ccccc21`, for which the Potency result is “inactive”.
On to `COc1cc2c(N3CCN(C(=O)Nc4ccc(OC(C)C)cc4)CC3)ncnc2cc1OCCCN1CCCCC1`, for which the Potency entry was “inactive”.
`CCNC(=O)N1CCN(CCCC(c2ccc(F)cc2)c2ccc(F)cc2)CC1`: the Potency was 18.8 µM (active).

Test system in a further assay: not listed separately
The assay can be described thus: qHTS assay to identify small molecule phospholipidosis (PLD) inducers (AID 1259344; active = well fitted curve in the direction sought with a large enough effect; an effect the other way counts as inactive or inconclusive). As to conditions: HepG2 phospholipidosis, LipidTOX Red imaging, 24 h; series mostly up to 38.3 µM. In short, it runs like this: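 Fluorescent phospholipid staining (LipidTOX Red) measured by automated microscopy in fixed HepG2 cells after 24 h treatment; nuclei counterstained with Hoechst 33342; amiodarone as reference inducer.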
As to `CC(C)(C)CC(C)(C)c1ccc(OCCO)cc1`, the call was inactive.
Take `O=C(CCCN1CCN(c2ccc(F)cc2)CC1)NC1c2ccccc2CSc2ccccc21` (stereo unspecified): the call was inactive.
Regarding `CO[C@H]1C=CO[C@@]2(C)Oc3c(C)c(O)c4c(O)c(c5c(c4c3C2=O)=NC2(CCN(CC(C)C)CC2)N=5)NC(=O)/C(C)=C\C=C/[C@H](C)[C@H](O)[C@@H](C)[C@@H](O)[C@@H](C)[C@H](OC(C)=O)[C@@H]1C`, the compound was called inactive.
Same read-out and setting: with `O=C(N/N=C/c1ccc([N+](=O)[O-])o1)c1ccc(O)cc1` the entry was “inactive”.
In the case of `Cc1cc2nc3ccc(=[N+](C)C)cc-3sc2cc1N`, the PLD induction is -3.22% [at 0.306 µM].
With `CCc1cccc(N(C)C(N)=Nc2cccc3ccccc23)c1`, the compound was classed as inactive.
With `CCNC(=O)N1CCN(CCCC(c2ccc(F)cc2)c2ccc(F)cc2)CC1`, the compound was classed as inactive.

Test system in a further assay: not listed separately
Briefly: qHTS assay to identify small molecule HDAC inhibitors (AID 1259364). For activity change, negative = inhibition: top concentration of the series differs between compounds. Note: nearly all actives have a fitted effect of over 45% in size. Note: potency is the fitted concentration of half-maximal effect. The following applies: HCT-116 HDAC-Glo I/II luminescence, 2 h; series mostly up to 92.4 µM. In short, it runs like this: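 Luminescence from a cell-permeant luminogenic class I/II HDAC substrate reports endogenous deacetylase activity in intact HCT-116 cells treated with compounds for 2 h.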
Take `CCCCCCOC(=O)C(C)C`: the Potency result is “inactive”.
As for `C[C@@H]1C[C@H]2[C@@H]3CCC4=CC(=O)C=C[C@]4(C)[C@@]3(F)[C@@H](O)C[C@]2(C)[C@H]1C(=O)CO`, the Potency entry was “inactive”.
Consider `CC(C)(C)C(=O)O`, for which the Potency entry was “inactive”.
For `CC(C)C(OC(=O)c1ccccc1)C(C)(C)COC(=O)c1ccccc1` (stereo unspecified), the Potency entry was “inactive”.
With `CCCCCCOC(=O)CCCCCCCC(=O)OCCCCCC`, the Potency entry is “inactive”.
As to `C[C@@H]1C[C@H]2[C@@H]3CCC4=CC(=O)C=C[C@]4(C)[C@@]3(F)[C@@H](O)C[C@]2(C)[C@@]1(O)C(=O)CO`, the Potency result was “inactive”.
On to `CC(C)(C)CC(C)(C)c1ccc(OCCO)cc1`, for which the Potency entry is “inactive”.
In the case of `O=C(N[C@@H](c1ccccc1)[C@@H]1CCCCN1)c1cccc(C(F)(F)F)c1Cl`, the Potency entry is “inactive”.
Consider `CC[C@H](NC(=O)c1cc(F)ccc1NS(=O)(=O)c1cccc2cccnc12)c1ccccc1`, for which the Potency entry was “inactive”.
On the same count and under the same terms, with `Cc1ccc(Nc2nccc(N(C)c3ccc4c(C)n(C)nc4c3)n2)cc1S(N)(=O)=O` the entry was “inactive”.
In the case of `CO[C@H]1O[C@H](CO)[C@@H](O)[C@H](O)[C@H]1O`, the Potency entry is “inactive”.
On to `C=CCOC(=O)/C=C\C(=O)OCC=C`, for which the Potency entry was “inactive”.
As to `CC1(C)C2=CCCC(C)(C)[C@]23CC[C@H]1C3`, the Potency entry is “inactive”.
In the case of `CC1C2CC(CC2C2CCCC(O)C2)C1(C)C` (stereo unspecified), the Potency entry is “inactive”.
Same read-out and setting: next, `CCOC(=O)N1CCC(n2c(=O)[nH]c3cc(Cl)ccc32)CC1`: “inactive”; `O=C(CCCN1CCN(c2ccc(F)cc2)CC1)NC1c2ccccc2CSc2ccccc21` (stereo unspecified): “inactive”.
As for `C=CC(=C)CCCC(C)(C)OC(C)=O`, the Potency entry was “inactive”.
As to `Cc1cnc(C)c(C)n1`, the Potency entry is “inactive”.
Same read-out and setting: next, `OC(CCCN1CCCCC1)(c1ccccc1)c1ccccc1`: “inactive”.
The same measure, in the same setting: next, `CO[C@H]1C=CO[C@@]2(C)Oc3c(C)c(O)c4c(O)c(c5c(c4c3C2=O)=NC2(CCN(CC(C)C)CC2)N=5)NC(=O)/C(C)=C\C=C/[C@H](C)[C@H](O)[C@@H](C)[C@@H](O)[C@@H](C)[C@H](OC(C)=O)[C@@H]1C`: “inactive”.
Take `O=C(N/N=C/c1ccc([N+](=O)[O-])o1)c1ccc(O)cc1`: the Potency entry is “inactive”.
Same read-out and setting: with `CCC(=O)Oc1ccc(/C(CC)=C(\CC)c2ccc(OC(=O)CC)cc2)cc1` the entry was “inactive”.
In the case of `[O]=[Bi]`, the activity change, negative = inhibition is 9.82% [at 8.39 µM].
On to `Cc1cc2nc3ccc(=[N+](C)C)cc-3sc2cc1N`, for which the Potency was 10.6 µM (active).
On to `CCc1cccc(N(C)C(N)=Nc2cccc3ccccc23)c1`, for which the Potency entry is “inactive”.
Regarding `CCCCCCCC/C=C\CCCCCCCC(=O)OC(CO)CO`, the Potency entry was “inactive”.
For the compound `C[C@]12CCC(=O)C=C1C=C[C@@H]1[C@@H]2CC[C@@]2(C)[C@H]1CC[C@@]21CCC(=O)O1`, the Potency entry is “inactive”.
For the compound `CNCCCC1c2ccccc2C=Cc2ccccc21`, the Potency entry is “inactive”.
On to `Cc1cc(S(=O)(=O)O)ccc1N=Nc1c(O)ccc2ccccc12`, for which the Potency was 0.686 µM (active).
Turning to `CCC(Cc1ccccc1)(C(=O)c1ccc(N2CCOCC2)cc1)N(C)C` (stereo unspecified), the Potency result was “inactive”.
On the same count and under the same terms, with `CC1=C(/C=C/C(C)=C\C=C\C(C)=C\C(=O)O)C(C)(C)CCC1` the entry was “inactive”; with `C=CC(=O)NCOCC(C)C`, “inactive”.
In the case of `COc1cc2c(N3CCN(C(=O)Nc4ccc(OC(C)C)cc4)CC3)ncnc2cc1OCCCN1CCCCC1`, the Potency entry was “inactive”.
For `C=CC(C)(C)CC(=O)OC`, the Potency entry is “inactive”.
Turning to `CC1(C)C(=O)N(Br)C(=O)N1Cl`, the Potency result was “inactive”.
On to `CCNC(=O)N1CCN(CCCC(c2ccc(F)cc2)c2ccc(F)cc2)CC1`, for which the Potency result is “inactive”.
On to `O=S(=O)(c1ccccc1)c1ccc(Cl)cc1`, for which the Potency result is “inactive”.
On the same count and under the same terms, with `CC(=N\O)/C(C)=N/O` the entry was “inactive”.
